D1 potentiator: Potentiators of Human D1 Dopamine Receptor: qHTS. 360,000 tested, 0.036% active. HEK293 TREx D1 cells, calcium flux, dopamine EC20 potentiation. potentiation, % at 10 µM; in the data active = potentiation above about 30%; also: 0% is about no effect
Target sequence (P21728 whole entry, looked up): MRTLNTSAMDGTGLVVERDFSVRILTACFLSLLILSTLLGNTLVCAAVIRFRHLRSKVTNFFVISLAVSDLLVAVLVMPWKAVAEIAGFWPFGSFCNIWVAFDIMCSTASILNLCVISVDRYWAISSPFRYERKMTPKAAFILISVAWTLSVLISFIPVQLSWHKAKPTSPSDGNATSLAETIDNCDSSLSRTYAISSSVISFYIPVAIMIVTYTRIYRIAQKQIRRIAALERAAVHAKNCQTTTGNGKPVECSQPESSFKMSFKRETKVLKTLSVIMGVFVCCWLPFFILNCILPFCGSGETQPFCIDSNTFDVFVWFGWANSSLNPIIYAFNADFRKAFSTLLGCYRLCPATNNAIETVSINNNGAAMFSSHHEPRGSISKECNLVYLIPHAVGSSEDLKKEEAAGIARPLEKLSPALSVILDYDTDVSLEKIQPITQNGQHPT
TRPV1 potentiator: HTS Assay for Compounds that Act as Potentiators of the Vanilloid Receptor 1. Transient receptor potential cation channel subfamily V member 1 (Homo sapiens), Q8NER1. TRPV1-expressing cells, Fluo-8 calcium influx, capsaicin EC20 potentiation. potentiation, % at 8.33 µM. 320,000 tested, 0.02% active. AID 540277, 2011; in the data active = potentiation above about 80%; inconclusive = between about 30% and that limit; also: 0% is about no effect
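TRPV1-expressing cells were cultured overnight at 35.5C and loaded with Fluo-8 calcium dye for 40 to 90 min at room temperature. After a 10 s baseline, compound was added and calcium influx was read kinetically for 3 min (ex 480/em 520 nm).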
TRPV1 ag: HTS Assay for Compounds that Act as Agonists of the Vanilloid Receptor 1. TRPV1-expressing cells, Fluo-8 calcium influx, agonist mode. activation, % at 8.33 µM. Transient receptor potential cation channel subfamily V member 1 (Homo sapiens), Q8NER1. 320,000 tested, 0.19% active; in the data active = activation above about 80%; inconclusive = between about 30% and that limit; also: 0% is about no effect
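TRPV1-expressing cells were cultured overnight at 35.5C and loaded with Fluo-8 calcium dye for 40 to 90 min at room temperature. After a 10 s baseline, compound was added and calcium influx was read kinetically for 3 min (ex 480/em 520 nm).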
D1 agonist: Allosteric Agonists of the Human D1 Dopamine Receptor: qHTS. HEK293 T-REx D1 cells, calcium flux, agonist mode. D(1A) dopamine receptor (Homo sapiens), P21728. activation, % at 2 µM. 360,000 tested, 1% active; in the data active = activation above about 30%; also: 0% is about no effect
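Tetracycline-induced HEK293 TREx D1 cells, force-coupled to calcium signalling, were dye-loaded with a no-wash calcium kit. Compound was pin-added after a 10 s baseline. Fluorescence was read kinetically at 1 cycle/s for 180 s, with calcium rises flagged as agonism.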
D1 antagonist: Antagonist of Human D 1 Dopamine Receptor: qHTS; activity change, negative = inhibition, % at 10 µM; D(1A) dopamine receptor (Homo sapiens), P21728; HEK293 TREx D1 cells, calcium flux, dopamine EC80; hits give low values; 360,000 tested, 3.2% active; AID 504652, 2011; in the data active = activity change below about -30%; also: % is scaled to controls: 0 for no effect and ±100 for the full control effect
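Using tetracycline-induced force-coupled D1 Hek293 cells and a calcium dye, signals were followed for 180 s after compound, then for 180 s after EC80 dopamine, to detect inhibitors.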
* marks the source's active call; other numbers are inactive results; ? = inconclusive; . = no result shown. Only some compounds are listed: those with a hit (about 4.2% of all), similar ones and a draw of the others.

SMILES	D1 potentiator	TRPV1 potentiator	TRPV1 ag	D1 agonist	D1 antagonist
O=C(COc1ccc2ccc(=O)oc2c1)Nc1ccc(CCO)cc1	-3.0	-0.3	0.5	2.5	-49.4*
CC(NCCC(c1ccccc1)c1ccccc1)c1ccccc1 (stereo unspecified)	6.8	-16.7	17.0	60.1*	16.8
Cc1nnc(SCC(=O)NC2CC2)s1	-1.1	18.8	-0.7	1.4	-47.6*
COc1ccc(N2CCN(C(=O)CC(C)S(=O)(=O)c3ccc4c(c3)NC(=O)CO4)CC2)cc1 (stereo unspecified)	-3.2	23.7	0.7	4.7	-31.5*
COC(=O)c1cn(C(=O)c2ccc(OC)c(OC)c2)c2ccccc12	0.5	2.7	-4.8	3.1	-46.9*
O=C(CN1CCC(C(=O)c2ccc(F)cc2)CC1)Nc1ccccc1	-10.7	-12.0	10.3	6.6	-56.0*
O=C(Cc1c[nH]c2ccccc12)Nc1cccc(S(=O)(=O)N2CCCCC2)c1	-8.1	2.7	3.0	-0.1	-30.3*
CNC(=O)COc1ccc(Nc2nnc(-c3ccc(C)c(S(=O)(=O)NC(C)(C)C)c3)c3ccccc23)cc1	-1.9	.	.	-1.6	-31.5*
COc1ccccc1C(=O)Nc1ccc2nc(SCCOc3ccccc3C)sc2c1	0.8	.	.	11.0	-22.5
Cc1ccc(C(=O)NCC(=O)OCc2cc(=O)n3nc(C4CCCCC4)sc3n2)cc1	-3.7	.	.	0.1	-45.5*
Cc1cc2c(s1)c1cnn(Cc3ccc(Cl)cc3)c(=O)c1n2C	-5.1	.	.	4.3	-8.7
COc1ccc(Cn2c(SCc3ccc(C(=O)NC4CCCC4)cc3)nc3ccncc32)cc1	-2.9	.	.	4.9	-30.6*
Cn1c2cc(C#N)sc2c2cnn(Cc3ccccc3F)c(=O)c21	0.3	.	.	0.0	11.8
CC(NC(=O)/C(C#N)=C/c1ccc(C(=O)O)cc1)c1ccccc1 (stereo unspecified)	-3.3	7.7	-5.1	14.5	5.1
O=C(NC1CC(=O)N(c2cccc(F)c2)C1)C(=O)c1c[nH]c2ccccc12 (stereo unspecified)	-3.9	-4.4	9.0	23.1	-15.7
COc1ccc(OC)c(Nc2c3c(nc4ccccc24)CCC3)c1	-4.8	-16.7	17.5	1.9	-19.7
COc1ccc(CCNc2nc(-c3cccnc3)nc3ccccc23)cc1OC	4.8	-18.9	86.0*	-3.3	17.6
O=C(NN=C1C2CC3CC1CC(Cl)(C3)C2)c1cccs1	-18.4	-40.4	7.7	0.2	-38.6*
COc1ccc(CNC(=O)COC(=O)CCC2CCCCC2)cc1	15.0	-5.6	?	2.8	9.6
COc1ccc(CCNC(=O)c2c([S-])n(-c3ccc(C)cc3)c3cccc[n+]23)cc1	-4.2	28.0	1.1	0.5	-34.7*
CCOc1ccccc1-c1nc(CN(Cc2cnn(C)c2)C(C)C)c(C)o1	-3.8	-5.2	6.7	2.3	-2.7
O=C(O)c1ccc2c(c1)C(=O)N([C@H](Cc1c[nH]c3ccccc13)C(=O)O)C2=O	-5.7	.	.	1.7	-17.7
COCCNC(=O)C1CCC(CNS(=O)(=O)c2cccc3nsnc23)CC1 (stereo unspecified)	1.8	-8.4	0.1	0.7	33.5
CC(C)CC1Nc2ncnc(N3CCN(c4ccccn4)CC3)c2N(Cc2ccc(Br)cc2)C1=O (stereo unspecified)	-1.3	-0.8	?	3.1	2.3
CN(c1ccccc1)S(=O)(=O)c1cccc(NC(=O)CSc2n[nH]c(N)n2)c1	-19.1	1.4	11.2	1.6	-44.6*
SMILES	D1 potentiator	TRPV1 potentiator	TRPV1 ag	D1 agonist	D1 antagonist
CCOCc1c(C(=O)Nc2ccc(OC)nc2)oc2ccccc12	3.4	8.8	90.4*	-2.9	6.3
CNc1ccccc1	-1.1	-3.0	1.3	0.3	.
COc1ccc(Cl)cc1NC(=O)c1cc(S(=O)(=O)N(C)Cc2ccccc2)ccc1F	-0.1	.	.	-1.2	3.7
Cc1nc(Cl)c(C(=O)NCc2ccccc2)c(C)c1Cl	-3.2	-12.6	10.6	2.2	3.0
CCN(CC)CCNC(=O)c1ccc(NC(=O)c2cccc(S(=O)(=O)Nc3ccc(C)cc3)c2)cc1	-18.6	-2.2	5.5	1.2	-77.0*
COc1cccc(C(=O)NCC(=O)NCc2cc(=O)n(C)c(=O)n2C)c1	-4.2	-6.2	-2.5	5.5	-35.7*
O=C(NCc1ccccn1)c1cc(-c2ccccc2Cl)nc2ccccc12	-0.4	1.3	7.4	0.9	-32.0*
CN1CCN(CCC(=O)N2c3ccccc3Sc3ccc(C(F)(F)F)cc32)CC1	-7.0	7.7	-1.1	11.7	-4.2
CN1CCN(C(=O)CSc2nnc(COc3ccc(Cl)cc3)o2)CC1	.	6.6	-6.1	16.0	-36.7*
O=C(CSc1ccccn1)Nc1ccc2ccccc2c1	-3.5	-11.5	27.4	1.0	-7.7
Cc1ccccc1CS(=O)(=O)CCC(=O)NCCN1CCN(c2cccc(Cl)c2)CC1	-7.0	3.5	2.6	11.4	-31.8*
CCc1ccc(NC(=S)NCc2ccccc2)cc1	-7.3	-6.7	?	6.4	-37.8*
COc1ccc(NC(=O)c2ccc(COc3ccccc3)o2)c(OC)c1	-12.9	?	9.4	5.6	-30.9*
CC(C)(C)C(=O)OCc1cc(=O)n2nc(C3CCCCC3)sc2n1	-0.9	.	.	2.0	-32.5*
CCOC(=O)C1CCC(CN(Cc2ccccc2)S(=O)(=O)c2ccc(Br)cc2)CC1 (stereo unspecified)	-2.1	.	.	13.9	-24.8
Cc1cn2c(=O)cc(COC(=O)c3ccc(NC(=O)c4ccc(C(C)(C)C)cc4)cc3)nc2s1	0.2	.	.	2.5	-8.2
Cc1cccc(-c2nnc(NC(=O)c3cccs3)s2)c1	0.3	-3.3	-9.2	1.1	-41.2*
NC(=O)CCC(NC(=O)c1ccc(Cl)cc1)C(=O)O (stereo unspecified)	-2.5	-8.3	0.9	1.9	-7.7
COc1ccc(-c2nnc(SCC(=O)Oc3cc(C)ccc3C)o2)cc1	-1.1	.	.	-0.6	9.7
COc1cc(/C=C(/C#N)C(=O)NC(C)c2ccccc2)cc(OC)c1O (stereo unspecified)	1.2	-6.4	22.3	94.7*	3.8
CC(C)OC(=O)CSc1nc2ncccc2[nH]1	1.4	0.4	3.7	5.5	-2.6
CN(C)C=Nc1nonc1-c1ccccc1	-1.6	1.7	1.6	2.1	4.8
CCOC(=O)C1CCN(Cc2ccccc2C(F)(F)F)CC1	-1.8	-0.2	0.7	0.0	1.7
O=C(NCc1ccccc1Cl)c1ccc(NC(=O)N2CCSc3ncccc32)cc1	1.3	.	.	0.8	5.3
Cc1ccc(C(=O)N2CCN(Cc3ccc4c(c3)OCO4)CC2)cc1[N+](=O)[O-]	-7.8	-6.4	13.2	1.3	10.3

Bioassay records (PubChem BioAssay)
